Assay [1] can be described thus: antimalarial activity against Dd2 strain (AID 2302;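 active means growth inhibition above 50% at the single 2 µM test dose, taken to imply half-maximal potency below 2 µM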;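 further: 0% = DMSO untreated growth and 100% = chloroquine plus artemisinin killed control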). Particulars: P. falciparum Dd2 in RBCs, LDH growth readout, 72 h; at 2 µM; hits give high values.
Assay [2] in a line: human hepatoma cell viability loss – ATP luminescence, cytotoxicity control for P. falciparum antimalarial project, primary screen (AID 2303;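 active means inhibition above 50%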;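 further: 0% = DMSO wells and 100% = digitonin-killed cells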). Particulars: HepG2 viability, 24-48 h, at 10 µM, hits give high values.
For assay [3], the target named is L-lactate dehydrogenase (Plasmodium falciparum (isolate CDC / Honduras)) (UniProt Q27743). Put plainly: PfLDH activity inhibition – cell lysate, 3D7 strain, counter-screen for P. falciparum growth inhibition project (AID 2304).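 Further: 0% = vehicle and 100% = reference inhibitor.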 The following applies: P. falciparum 3D7 crude extract, LDH APAD/NBT absorbance; at 2 µM; hits give high values.
The nature of assay [4]: inhibition of 3D7 malaria parasite growth – strain 3D7 (AID 2306).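 Further: 0% = DMSO wells and 100% = chloroquine plus artemisinin control wells.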 The following applies: P. falciparum 3D7 erythrocytic growth, LDH absorbance, 72 h; at 2 µM; hits give high values.
Assay [5] concerns the target Calcium-dependent protein kinase 1 (Plasmodium falciparum (isolate 3D7)) (UniProt P62344). In words: PfCDPK1 kinase inhibitors, biochemical, TCAMS library (AID 1159585; cut-off not given, nearly all actives have IC50 up to about 0.98 µM;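 further: inhibitors leave more ATP so luminescence rises with inhibition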). Particulars: recombinant PfCDPK1, Kinase-Glo ATP depletion luminescence. (In general: In Kinase-Glo more light means more ATP remaining.)
Assay [6] deals with Plasmodium falciparum protein kinase 6 (PK6, PF3D7_1337100) (UniProt Q8IDW1). In words: PfPK6 kinase inhibitors, biochemical, TCAMS library (AID 1159586). Particulars: recombinant PfPK6, Kinase-Glo ATP depletion luminescence.
The target in assay [7] is Protein kinase 7 (PK7), Plasmodium falciparum 3D7 (PF3D7_0213400) (UniProt Q7YTF7). In words: inhibition of Plasmodium PK7 catalytic activity – biochemical, TCAMS antimalarial set, Kinase-Glo luminescence (AID 1159587). The following applies: recombinant PfPK7, Kinase-Glo ATP depletion luminescence.
Assay [8] concerns the target Calcium-dependent protein kinase 4 (Plasmodium falciparum (isolate 3D7)) (UniProt Q8IBS5). Put plainly: PfCDPK4 kinase inhibitors, biochemical, TCAMS library (AID 1159588; cut-off not given, nearly all actives have IC50 up to about 0.91 µM). Particulars: recombinant PfCDPK4, Kinase-Glo ATP depletion luminescence.

A number with no mark means an inactive call. For some of these results: Measured potencies and affinities stand elsewhere. Calls of active or inactive are those of the source. Unless noted, how the calls were made is not given here.

L-lactate dehydrogenase (Plasmodium falciparum (isolate CDC / Honduras)), sequence (Q27743 whole entry, looked up): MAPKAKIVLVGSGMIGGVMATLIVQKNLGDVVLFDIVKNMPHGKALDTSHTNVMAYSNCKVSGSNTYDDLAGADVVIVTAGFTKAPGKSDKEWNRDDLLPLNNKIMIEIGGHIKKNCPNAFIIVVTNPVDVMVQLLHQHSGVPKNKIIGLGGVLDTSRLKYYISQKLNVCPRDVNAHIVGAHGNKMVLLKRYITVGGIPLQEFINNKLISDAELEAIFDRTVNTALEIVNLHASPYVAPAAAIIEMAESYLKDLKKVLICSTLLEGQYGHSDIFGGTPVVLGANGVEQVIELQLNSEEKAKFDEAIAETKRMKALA
Protein kinase 7 (PK7), Plasmodium falciparum 3D7 (PF3D7_0213400), sequence (Q7YTF7 1-343): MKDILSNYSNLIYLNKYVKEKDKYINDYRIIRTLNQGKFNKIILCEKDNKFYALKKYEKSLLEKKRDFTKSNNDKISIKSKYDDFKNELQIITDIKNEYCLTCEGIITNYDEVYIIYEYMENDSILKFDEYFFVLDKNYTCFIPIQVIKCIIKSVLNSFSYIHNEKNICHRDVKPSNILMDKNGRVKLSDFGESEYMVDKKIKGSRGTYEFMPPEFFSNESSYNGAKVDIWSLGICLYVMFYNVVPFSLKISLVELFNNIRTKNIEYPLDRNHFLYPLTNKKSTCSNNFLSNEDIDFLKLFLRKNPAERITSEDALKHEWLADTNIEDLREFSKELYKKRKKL
Plasmodium falciparum protein kinase 6 (PK6, PF3D7_1337100), sequence (Q8IDW1 1-305): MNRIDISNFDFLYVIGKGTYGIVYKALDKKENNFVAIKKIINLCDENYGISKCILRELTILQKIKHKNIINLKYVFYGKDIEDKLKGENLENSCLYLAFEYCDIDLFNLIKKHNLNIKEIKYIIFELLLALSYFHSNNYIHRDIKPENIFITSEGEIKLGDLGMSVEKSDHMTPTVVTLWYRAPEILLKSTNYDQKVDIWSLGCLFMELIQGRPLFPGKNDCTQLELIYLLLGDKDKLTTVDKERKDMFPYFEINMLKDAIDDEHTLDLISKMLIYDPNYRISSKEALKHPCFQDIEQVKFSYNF
Calcium-dependent protein kinase 1 (Plasmodium falciparum (isolate 3D7)), sequence (P62344 whole entry, looked up): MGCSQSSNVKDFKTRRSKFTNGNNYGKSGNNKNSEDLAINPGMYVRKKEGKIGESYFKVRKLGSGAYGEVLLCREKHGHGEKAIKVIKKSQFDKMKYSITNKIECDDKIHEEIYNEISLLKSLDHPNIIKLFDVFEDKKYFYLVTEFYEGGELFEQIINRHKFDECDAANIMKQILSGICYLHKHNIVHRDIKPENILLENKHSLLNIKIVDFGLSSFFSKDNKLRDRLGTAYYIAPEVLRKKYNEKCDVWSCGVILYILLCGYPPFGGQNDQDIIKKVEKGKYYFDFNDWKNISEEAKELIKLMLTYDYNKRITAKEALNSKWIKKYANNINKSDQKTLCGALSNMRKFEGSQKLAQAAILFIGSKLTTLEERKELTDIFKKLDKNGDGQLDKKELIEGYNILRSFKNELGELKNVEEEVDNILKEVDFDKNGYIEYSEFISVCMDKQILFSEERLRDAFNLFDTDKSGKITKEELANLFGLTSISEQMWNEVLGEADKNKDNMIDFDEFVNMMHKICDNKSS
Calcium-dependent protein kinase 4 (Plasmodium falciparum (isolate 3D7)), sequence (Q8IBS5 whole entry, looked up): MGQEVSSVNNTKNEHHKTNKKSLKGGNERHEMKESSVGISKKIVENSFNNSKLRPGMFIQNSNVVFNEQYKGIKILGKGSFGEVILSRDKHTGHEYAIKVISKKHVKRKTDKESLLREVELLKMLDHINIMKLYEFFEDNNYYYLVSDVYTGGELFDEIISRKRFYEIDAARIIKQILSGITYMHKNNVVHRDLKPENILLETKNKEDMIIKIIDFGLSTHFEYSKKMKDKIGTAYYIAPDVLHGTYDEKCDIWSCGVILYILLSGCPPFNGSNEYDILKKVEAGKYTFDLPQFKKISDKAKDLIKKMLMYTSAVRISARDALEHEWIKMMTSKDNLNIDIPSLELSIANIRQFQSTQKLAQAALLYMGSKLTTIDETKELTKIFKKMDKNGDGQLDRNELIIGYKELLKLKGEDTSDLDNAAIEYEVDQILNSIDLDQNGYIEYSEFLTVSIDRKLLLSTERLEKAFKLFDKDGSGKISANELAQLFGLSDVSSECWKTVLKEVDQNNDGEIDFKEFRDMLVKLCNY

As usually defined, the inhibition is the change of the read-out against control, counted positive when it falls. With `Cc1cc(NC(=O)NCCN2CCC(NS(=O)(=O)c3ccc(C(F)(F)F)cc3)C2)c2ccccc2n1` (stereo not given), the growth inhibition was 39% in assay [1] and 96% (active) in assay [4]. Moreover, the inhibition in assay [2] is 15%; in assay [3], -3%. In addition, the outcome in assay [5], in assay [6], in assay [7] and in assay [8] was inactive.

For the compound `O=C(CN1CCC2(CCC1=O)CC(=O)c1ccccc1O2)NCCN1CCOCC1` (stereo not given), the growth inhibition in assay [1] was -4%; in assay [4], 101% (active). Also, the inhibition is 6% in assay [2] and -4% in assay [3]. The outcome in assay [5], in assay [6], in assay [7] and in assay [8] was inactive.

`C=CCOC(=O)N1CCC(CNCc2ccc(-c3ccc(-c4nc5ccc(C(F)(F)F)cc5[nH]4)cc3)cc2)C1` (stereo not given): the growth inhibition in assay [1] was 98% (active); in assay [4], 103% (active). For the same compound, the results for the inhibition in assay [2] and in assay [3] were 44% and -2%, respectively. In addition, the outcome in assay [5], in assay [6], in assay [7] and in assay [8] was inactive.

`Oc1ccc2[nH]c(-c3cccc(F)c3)nc2c1CN1CCCC1`: the results for the growth inhibition in assay [1] and in assay [4] were 47% and 100% (active), respectively. Also, the inhibition in assay [2] was 0%; in assay [3] it was 5%. In addition, the result in assay [5], in assay [6], in assay [7] and in assay [8] was inactive.

For `COc1ccc2nccc([C@@H](O)CN3CCC(NCCOc4ccc(F)cc4Cl)CC3)c2c1`, the growth inhibition in assay [1] is 85% (active); in assay [4] it was 99% (active). The inhibition in assay [2] was 1%; in assay [3], 3%. The outcome in assay [5], in assay [6], in assay [7] and in assay [8] was inactive.

For `Cc1cc(NN=Cc2ccccn2)c2cc(F)ccc2n1`, the growth inhibition is 96% (active) in assay [1] and 100% (active) in assay [4]. Also, the inhibition was 9% in assay [2] and 5% in assay [3]. For the same compound, the result in assay [5], in assay [6], in assay [7] and in assay [8] was inactive.

As to `CCN(CC)c1ccc(NC(=S)NC2CCN(CCCCCNC(=O)/C=C/c3ccc(Cl)c(Cl)c3)CC2)cc1`, the growth inhibition was 58% (active) in assay [1] and 100% (active) in assay [4]. For the same compound, the inhibition is 16% in assay [2] and 3% in assay [3]. Further, the result in assay [5], in assay [6], in assay [7] and in assay [8] was inactive.

Consider `CN1CCN(CC(=O)Nc2ccc(-c3ccc(-c4nc5ccccc5[nH]4)cc3)cc2)CC1`, for which the growth inhibition was 80% (active) in assay [1] and 98% (active) in assay [4]. Moreover, the inhibition in assay [2] is 18%; in assay [3] it was -1%. The result in assay [5], in assay [6], in assay [7] and in assay [8] was inactive.

`CON=Cc1sc(CNCCCNc2cc(=O)c3ccccc3[nH]2)c(C)c1Br`: the results for the growth inhibition in assay [1] and in assay [4] were 63% (active) and 96% (active), respectively. Besides, the inhibition in assay [2] is -8%; in assay [3] it was -1%. Moreover, the result in assay [5], in assay [6], in assay [7] and in assay [8] was inactive.

Regarding `NC(=NCCCc1ccccc1)c1cccc(C(N)=NCCCc2ccccc2)n1`, the results for the growth inhibition in assay [1] and in assay [4] were -1% and 98% (active), respectively. For the same compound, the inhibition in assay [2] is 44%; in assay [3], -6%. For the same compound, the outcome in assay [5], in assay [6], in assay [7] and in assay [8] was inactive.

With `Nc1c(C(=O)NCCCCN2CCN(c3nsc4ccccc34)CC2)sc2ccccc12`, the growth inhibition in assay [1] was -6%; in assay [4] it was 86% (active). For the same compound, the inhibition in assay [2] was 26%; in assay [3] it was -5%. The outcome in assay [5], in assay [6], in assay [7] and in assay [8] was inactive.

In the case of `FC(F)(F)c1ccc(COc2cc(Cl)ccc2Cn2ccnc2)cc1`, the growth inhibition in assay [1] was 0%; in assay [4] it was 95% (active). Moreover, the inhibition was 13% in assay [2] and -5% in assay [3]. The result in assay [5], in assay [6], in assay [7] and in assay [8] was inactive.

As for `Fc1ccc(CNc2nc(-c3ccc(F)c(C(F)(F)F)c3)n(-c3cccc(C(F)(F)F)c3)n2)cc1`, the growth inhibition is 80% (active) in assay [1] and 95% (active) in assay [4]. Further, the inhibition in assay [2] is 0%; in assay [3], -1%. Also, the result in assay [5], in assay [6], in assay [7] and in assay [8] was inactive.

With `O=C(Cc1ccc(NC(=O)c2ccc(O)c(-c3ccc(Cl)c(Cl)c3)c2)cc1)NCCN1CCCCC1`, the growth inhibition in assay [1] is 63% (active); in assay [4] it was 95% (active). Further, the inhibition in assay [2] is 12%; in assay [3], -4%. Also, the result in assay [5], in assay [6], in assay [7] and in assay [8] was inactive.

In the case of `COc1ccc(-c2ccc(NC(=O)c3ccc(C#N)cc3)cc2)cc1CN(C)CCO`, the growth inhibition was 44% in assay [1] and 99% (active) in assay [4]. In addition, the inhibition in assay [2] is 41%; in assay [3], 9%. For the same compound, the outcome in assay [5], in assay [6], in assay [7] and in assay [8] was inactive.

As to `Cc1ccc(-c2cc(C(=O)Nc3ccc(S(=O)(=O)N4CCCCC4)cc3)[nH]n2)c(O)c1`, the growth inhibition in assay [1] was 92% (active); in assay [4], 97% (active). Besides, the inhibition in assay [2] was 6%; in assay [3], -5%. In addition, the outcome in assay [5], in assay [6], in assay [7] and in assay [8] was inactive.

`CCc1ccc(CN2CCC(NC(=O)c3ccc(-c4ccccc4F)s3)CC2)cc1`: the growth inhibition in assay [1] was 12%; in assay [4] it was 80% (active). Further, the inhibition is 35% in assay [2] and 2% in assay [3]. Besides, the result in assay [5], in assay [6], in assay [7] and in assay [8] was inactive.

Take `CN(C)CCNCc1cccc(-c2ccc3c(Nc4ccc(Oc5ccccc5)cc4)ccnc3c2)c1`: the growth inhibition in assay [1] was 99% (active); in assay [4], 101% (active). Moreover, the figures for the inhibition in assay [2] and in assay [3] were 31% and 2%, respectively. For the same compound, the result in assay [5], in assay [6], in assay [7] and in assay [8] was inactive.

Turning to `C=C(NC(=O)c1cc(C)cc(C)c1)C(=O)OC`, the figures for the growth inhibition in assay [1] and in assay [4] were -2% and 95% (active), respectively. The figures for the inhibition in assay [2] and in assay [3] were 21% and -3%, respectively. In addition, the result in assay [5], in assay [6], in assay [7] and in assay [8] was inactive.

Regarding `c1ccc(Oc2ccc(Nc3ccnc4c(-c5ccccn5)cccc34)cc2)cc1`, the growth inhibition was 58% (active) in assay [1] and 100% (active) in assay [4]. Besides, the values for the inhibition in assay [2] and in assay [3] were 31% and -8%, respectively. In addition, the outcome in assay [5], in assay [6], in assay [7] and in assay [8] was inactive.

Values taken from PubChem BioAssay.
